Source: PubChem BioAssay (EPA / NIEHS)
Where “and” joins values, the source holds several entries; their conditions need not be identical. Equal entries are not always repeated. Inconclusive results are not listed. Calls of active or inactive are those of the source. How the source made its calls, unless noted: active means hit-call score of the fitted dose curve at least 0.9, where 1 is the maximum; inconclusive means response in the unintended direction; inactive means score below 0.9.

Tests used:
[1] = tested on: Thyroperoxidase (TPO), gene 54314; assay: CCTE_Simmons_AUR_rTPO: CCTE's Amplex UltraRed Assay for Thyroperoxidase (TPO) Inhibition, Simmons Lab (AID 2283662);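 on AC50: potency for loss of signal meaning inhibition of peroxidase activity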
Outline: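 Rat thyroid microsomes (5 ug protein) were incubated with test compound (8 concentrations, 5 nM–87.5 uM final, 0.5% DMSO), 25 uM Amplex UltraRed and 300 uM H2O2 in 200 mM phosphate buffer for 30 min at 37C in the dark; fluorescence read at 544/590 nm.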

[2] = read-out: alkyl and aryl transferase (GSTA2), GSTA2 (gene 2939); assay: CLD_GSTA2_6hr: CellzDirect (CLD) Gene Expression Assay for alkyl and aryl transferase (GSTA2) at 6 hours (AID 2283666)
Outline: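 GSTA2 transcript induction at 6 h, quantified by nuclease protection (qNPA) with chemiluminescent detection, in human liver primary hepatocytes exposed to several compound concentrations with 0.2% DMSO as baseline; phase-contrast morphology annotated apparent cytotoxicity.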

[3] = Tanguay_ZF_120hpf_TR_legacy: (Legacy) Oregon State University Tanguay Lab 120 Hour Post-fertilization zebrafish Assay for Touch Response (AID 2283667)
Outline: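 Readout is presence or absence of touch response in 120 hpf zebrafish larvae, assessed by brightfield observation after continuous static exposure at 28C. Final vehicle was 0.64% (vol/vol) DMSO.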

[4] = read-out: organic anion transporter (SLCO1B1), SLCO1B1 (gene 10599); assay: CLD_SLCO1B1_6hr: CellzDirect (CLD) Gene Expression Assay for organic anion transporter (SLCO1B1) at 6 hours (AID 2283668);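 further: active means mRNA induction above DMSO baseline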
Outline: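 SLCO1B1 mRNA induction measured 6 h after dosing by quantitative nuclease protection with chemiluminescent read-out, in human primary hepatocyte cultures given chemicals at several concentrations (vehicle 0.2% DMSO). Increase over DMSO baseline fitted; morphology-based cytotoxicity annotated yes/no.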

[5] = CLD_ACTIN_24hr: CellzDirect (CLD) Gene Expression Assay for Baseline Control (Actin) at 24 hours (AID 2283670)
Outline: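 This 24 h qNPA (S1 nuclease protection, chemiluminescence) actin transcript readout in cultured human liver primary cells serves as baseline control. Signal is fitted upward relative to 0.2% DMSO; chemicals tested at multiple concentrations across two donor preparations.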

[6] = read-out: ABC Transporter (ABCB11), ABCB11 (gene 8647); assay: CLD_ABCB11_24hr: CellzDirect (CLD) Gene Expression Assay for ABC Transporter (ABCB11) at 24 hours (AID 2283674; active means hit-call score of the fitted dose curve at least 0.9, where 1 is the maximum; inactive means score below 0.9)
Outline: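 ABCB11 transcript was quantified by qNPA chemiluminescence in cultured human liver hepatocytes 24 hours after dosing. Fresh dosing solutions were applied on consecutive days, against a 0.2% DMSO vehicle. Cytotoxicity was noted by phase-contrast morphology.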

[7] = read-out: xenobiotic metabolism (CYP1A2), CYP1A2 (gene 1544); assay: CLD_CYP1A2_6hr: CellzDirect (CLD) Gene Expression Assay for xenobiotic metabolism (CYP1A2) at 6 hours (AID 2283663);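 on AC50: potency is for induction meaning a rise in mRNA above DMSO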
Outline: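 mRNA levels quantified by quantitative nuclease protection assay with chemiluminescence, 6 h after dosing human primary hepatocyte cultures (two donors) across several concentrations, vehicle 0.2% DMSO. Induction fitted upward versus DMSO; phase-contrast cytotoxicity annotated.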

[8] = read-out: glucuronosyltransferase (UGT1A1), UGT1A1 (gene 54658); assay: CLD_UGT1A1_6hr: CellzDirect (CLD) Gene Expression Assay for glucuronosyltransferase (UGT1A1) at 6 hours (AID 2283672)
Outline: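 UGT1A1 mRNA induction, read by quantitative nuclease protection assay, 6 h after dosing primary human hepatocytes (two donors, 0.2% DMSO vehicle). Gain of signal fitted relative to vehicle.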

[9] = read-out: sulfotransferase (SULT2A), SULT2A1 (gene 6822); assay: CLD_SULT2A_6hr: CellzDirect (CLD) Gene Expression Assay for sulfotransferase (SULT2A) at 6 hours (AID 2283669);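 further: hits raise transcript level above the DMSO vehicle baseline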
Outline: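 Measured 6 h after dosing, SULT2A1 mRNA in human hepatocyte lysates was quantified by S1 nuclease protection with chemiluminescent detection. Increases fitted against 0.2% DMSO vehicle baseline; phase-contrast cytotoxicity recorded yes/no.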

[10] = read-out: xenobiotic metabolism (CYP1A1), CYP1A1 (gene 1543); assay: CLD_CYP1A1_24hr: CellzDirect (CLD) Gene Expression Assay for xenobiotic metabolism (CYP1A1) at 24 hours (AID 2283673);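 further: CYP1A1 mRNA level by quantitative nuclease protection with chemiluminescence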
Outline: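 Transcript levels were read at 24 h by qNPA chemiluminescence in human liver primary cells. Cells got daily fresh dosing at multiple concentrations (vehicle 0.2% DMSO). Induction fitted upward against DMSO; phase-contrast cytotoxicity annotated.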

Measured: AC50

S=C1NCCN1
active: [1] 6.05 µM
inactive: [2] | [3] | [4] | [5] | [6]

C[N+]1(C)CCCCC1
inactive: [7] | [2] | [3] | [5] | [8]

C#CCC1=C(C)C(OC(=O)C2C(C=C(C)C)C2(C)C)CC1=O (stereo not drawn)
inactive: [7] | [2] | [3] | [4] | [9] | [8]
active: [1] 40.2 µM | [10] 20 µM

COP(=O)(OC)OC(Br)C(Cl)(Cl)Br (stereo not drawn)
inactive: [7] | [2] | [3] | [4] | [9] | [5] | [8] | [10]

CC(C)[C@H](C(=O)O[C@H](C#N)c1cccc(Oc2ccccc2)c1)c1ccc(Cl)cc1
active: [3] 5.43 µM
inactive: [7] | [2] | [9] | [8] | [10]

CCOP(=O)(SC(C)CC)N1CCSC1=O (stereo not drawn)
active: [1] 43.8 µM
inactive: [3] | [4] | [8] | [10] | [6]

CCOP(=S)(OCC)Oc1ccc([N+](=O)[O-])cc1
active: [1] 15.5 µM | [7] 2.19 µM | [10] 5.99 µM
inactive: [2] | [8]

CCOP(=S)(OCC)Oc1cc(C)nc(C(C)C)n1
active: [1] 14.4 µM | [7] 0.589 µM | [10] 6.62 µM
inactive: [2] | [3] | [4] | [8]

CCc1cccc(C)c1N(C(=O)CCl)C(C)COC (stereo not drawn)
inactive: [7] | [2] | [3] | [9] | [5] | [8]
active: [10] 4.65 µM

CSc1nc(NC(C)C)nc(NC(C)C)n1
inactive: [7] | [2] | [3] | [4] | [8]
active: [10] 6.14 µM

CC(Oc1cccc(Cl)c1)C(=O)O (stereo not drawn)
inactive: [7] | [2] | [3] | [5] | [8] | [10]

O=c1ccc(=O)[nH][nH]1
inactive: [1] | [7] | [2] | [3] | [4] | [5] | [8]

CCC(=NOC/C=C/Cl)C1=C(O)CC(C2CCOCC2)CC1=O (stereo not drawn)
inactive: [1] | [7] | [2] | [4] | [5] | [8] | [6]

CN(C)[C@@H]1C(=O)C(C(N)=O)=C(O)[C@@]2(O)C(=O)C3=C(O)c4c(O)cccc4[C@@](C)(O)[C@H]3[C@H](O)[C@@H]12
inactive: [7] | [2] | [3] | [5] | [8] | [6]
active: [1] 17.5 µM and 10.5 µM and 15.5 µM

CCCSP(=O)(OCC)Oc1ccc(Br)cc1Cl (stereo not drawn)
inactive: [7] | [3] | [4] | [9] | [8]
active: [1] 15.6 µM | [10] 20 µM

CCOP(=S)(OCC)OC(Cl)C(Cl)(Cl)Cl (stereo not drawn)
active: [1] 3.97 µM | [10] 4.46 µM
inactive: [7] | [4] | [8] | [6]

COP(=O)(OC)SCn1c(=O)oc2cc(Cl)cnc21
inactive: [7] | [2] | [3] | [10]
active: [1] 7.84 µM

CCC(=O)Nc1ccc(Cl)c(Cl)c1
active: [1] 36 µM | [7] 8.75 µM | [10] 5.72 µM
inactive: [2] | [3] | [8]

CSC1=N[C@@](C)(c2ccccc2)C(=O)N1Nc1ccccc1
inactive: [7] | [2] | [3] | [5] | [8]
active: [1] 25.7 µM | [10] 3 µM

CCOP(=O)(NC(C)C)Oc1ccc(SC)c(C)c1 (stereo not drawn)
inactive: [1] | [2] | [3] | [4] | [8]
active: [7] 4.22 µM | [10] 20 µM

Cc1nn(-c2cc(NS(C)(=O)=O)c(Cl)cc2Cl)c(=O)n1C(F)F
inactive: [7] | [2] | [3] | [4] | [5] | [8] | [10] | [6]

CC(COc1ccc(Oc2ccccc2)cc1)Oc1ccccn1 (stereo not drawn)
inactive: [7] | [2] | [3] | [4] | [8] | [10]

CC(C)N(C(=O)SCC(Cl)=C(Cl)Cl)C(C)C
inactive: [7] | [2] | [3] | [4] | [8] | [10]

N#CSCSC#N
inactive: [7] | [2] | [4] | [9] | [5] | [8] | [10] | [6]
active: [1] 2.75 µM
